# Inconclusive results are not listed. Calls of active or inactive are those of the source. The call rests on the fitted dose curve; in most records, active means well fitted activation curve with a large enough effect; inconclusive means small, poorly fitted or top-dose-only effect; inactive means flat fitted curve, though single readings scatter.
# Test: Confirmation Concentration-Response Assay for qHTS Assay for Epigenetic Modulators
# Conditions: murine C127i LDR cells, GFP reporter derepression, 30 h
# Excerpt: NIH Molecular Libraries Screening Centers Network [MLSCN] NIH Chemical Genomics Center [NCGC] MLSCN Grant: 1 X01 MH079860-01 Assay Provider: Elisabeth D. Martinez, University of Texas SW Medical Center NCGC Assay Overview: This assay, used for the primary screen, was employed here to confirm actives identified from the Locus Derepression (LDR) assay (PubChem AID 1865). The LDR assay detects the derepression of a GFP reporter that is stably integrated in a region of the genome of murine c127i mammary cells that is presumably silenced. Compounds that derepress or induce this reporter locus are identified by enumerating GFP positive cells using an Acumen Explorer Ex3 (TTP Labtech) laser-scanning microplate cytometer.
# NCGC Assay Protocol Summary: Three hundred LDR cells in 5 uL per well were dispensed into black, clear-bottom 1536-well plates. Twenty-three nL compound was transferred to the assay plate and cells were incubated 30 hours at 37 C. Medium was removed, cells were washed two times with PBS, and GFP-positive cells were enumerated as fluorescent objects between the sizes of 20 to 120 um width and depth using an Acumen Explorer Ex3 (TTP Labtech) laser-scanning microplate cytometer. For further details, see Johnson, RL, Huang, W, Jadhav, A, Austin, CP, Inglese, J, Martinez, ED (2008). A quantitative high-throughput screen identifies potential epigenetic modulators of gene expression. […]
smiles,measurement,value
O=C1NC(=O)N(CCc2ccc(F)cc2)C(=O)/C1=C/C=C/c1ccccc1,Potency,12.6 µM (active)
